Measurements: PubChem BioAssay
Active and inactive are the calls of the source. Rule as the data show it, unless noted: active = inhibition above about 33%; inactive = the rest.

Columns and labels:
[1] = biological target: Nuclear receptor coactivator 3 (Homo sapiens) (UniProt Q9Y6Q9); assay: SRC3 coactivator transcriptional activity inhibitors, confirmation, cell-based, luminescence, quadruplicate (AID 588792;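 active = mean inhibition over 43.08%, the solvent-only control mean plus 3 SD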;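 also: 0% = DMSO treated cells and 100% = gossypol at 36 µM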); conditions: HEK293 GAL4-SRC3 luciferase reporter, at 3.6 µM, active compounds read high
[2] = test system: transactivating tegument protein VP16 (Human herpesvirus 1), Gal4-VP16 luciferase reporter; assay: VP16 transactivation inhibitors, counter-screen for SRC3 inhibitor project, cell-based, luminescence, high throughput (AID 588794; in the data active = inhibition above about 30%); conditions: mammalian cells, VP16-driven luciferase reporter luminescence; at 3.6 µM; active compounds read high
[3] = biological target: Nuclear receptor coactivator 1 (Homo sapiens) (UniProt Q15788); assay: SRC1 coactivator transcriptional activity inhibitors, confirmation, cell-based, luminescence, quadruplicate (AID 588820;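 active = mean inhibition above 46.68%, the untreated control wells mean plus 3 SD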;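 also: 0% = DMSO wells and 100% = gossypol 36 µM treated wells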); conditions: HEK293 GAL4-SRC1 luciferase reporter, at 3.6 µM, active compounds read high
[4] = VP16 transactivation inhibitors, counter-screen for SRC1 inhibitor project, cell-based, luminescence, high throughput (AID 588824; in the data active = inhibition above about 25%); conditions: cell-based VP16 transactivation luciferase luminescence; at 3.6 µM; active compounds read high
[5] = StAR promoter reporter inhibitors, counter-screen for LRH-1 inverse agonist project, cell-based, luminescence, high throughput (AID 651611; in the data active = inhibition above about 28%); conditions: StAR promoter luciferase reporter counterscreen, at 3.6 µM, active compounds read high
[6] = biological target: Nuclear receptor subfamily 5 group A member 2 (Homo sapiens) (UniProt O00482); assay: LRH-1 (NR5A2) inverse agonists, retest, confirmation, cell-based, luminescence (AID 651613; in the data active = inhibition above about 42%;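 also: HEK293T cells co-transfected with LRH-1 and StAR promoter luciferase reporter; 0% = vehicle wells and 100% = parental cells lacking receptor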); conditions: cell-based LRH-1 luciferase reporter, inverse agonism; at 3.6 µM; active compounds read high
[7] = biological target: Steroidogenic factor 1 (Homo sapiens) (UniProt Q13285); assay: SF1 (NR5A1) inverse agonists, counter-screen for LRH-1 inverse agonist project, cell-based, luminescence, high throughput (AID 651614; in the data active = inhibition above about 44%;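 also: cells cotransfected with StAR promoter reporter and SF1 expression vector; 0% = vehicle on cells with receptor and 100% = vehicle on cells lacking receptor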); conditions: cell-based SF1 luciferase reporter, at 3.6 µM, active compounds read high
[8] = VP16 transactivation reporter inhibitors, counter-screen for LRH-1 inverse agonist project, cell-based, luminescence, high throughput (AID 651615); conditions: Gal4-VP16 luciferase reporter cells, at 3.6 µM, active compounds read high
[9] = test system: transactivating tegument protein VP16 (Human herpesvirus 1); assay: VP16 transactivation reporter inhibitors, counter-screen for SRC2 inhibitor project, cell-based, luminescence, single concentration (AID 652007; in the data active = inhibition above about 36%); conditions: cell-based VP16 transactivation luciferase reporter, at 8.9 µM, active compounds read high
[10] = biological target: Nuclear receptor coactivator 2 (Homo sapiens) (UniProt Q15596); assay: SRC2 coactivator transcriptional activity inhibitors, confirmation, cell-based, luminescence, HEK293, triplicate (AID 652008;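 active = mean inhibition above 46.5%, the solvent-only control mean plus 3 SD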;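 also: 0% = DMSO-treated cells and 100% = Gossypol at 36 µM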); conditions: HEK293 GAL4-SRC2 luciferase reporter, at 8.9 µM, active compounds read high

Measured: inhibition

Steroidogenic factor 1 (Homo sapiens), sequence (Q13285 whole entry, looked up, the tested form may be a part): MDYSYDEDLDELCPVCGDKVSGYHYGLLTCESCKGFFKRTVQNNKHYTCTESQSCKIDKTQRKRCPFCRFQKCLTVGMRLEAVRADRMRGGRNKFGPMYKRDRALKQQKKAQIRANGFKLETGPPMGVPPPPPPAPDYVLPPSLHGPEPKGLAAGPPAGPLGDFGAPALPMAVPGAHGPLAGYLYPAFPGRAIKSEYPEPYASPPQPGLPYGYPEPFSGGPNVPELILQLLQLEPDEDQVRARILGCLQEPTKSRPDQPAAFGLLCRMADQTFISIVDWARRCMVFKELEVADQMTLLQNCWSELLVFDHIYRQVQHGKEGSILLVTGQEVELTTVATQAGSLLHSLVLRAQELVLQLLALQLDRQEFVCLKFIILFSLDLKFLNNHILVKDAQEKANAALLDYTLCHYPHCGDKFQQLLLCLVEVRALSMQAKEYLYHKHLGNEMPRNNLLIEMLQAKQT
Nuclear receptor coactivator 1 (Homo sapiens), sequence (Q15788 whole entry, looked up, the tested form may be a part): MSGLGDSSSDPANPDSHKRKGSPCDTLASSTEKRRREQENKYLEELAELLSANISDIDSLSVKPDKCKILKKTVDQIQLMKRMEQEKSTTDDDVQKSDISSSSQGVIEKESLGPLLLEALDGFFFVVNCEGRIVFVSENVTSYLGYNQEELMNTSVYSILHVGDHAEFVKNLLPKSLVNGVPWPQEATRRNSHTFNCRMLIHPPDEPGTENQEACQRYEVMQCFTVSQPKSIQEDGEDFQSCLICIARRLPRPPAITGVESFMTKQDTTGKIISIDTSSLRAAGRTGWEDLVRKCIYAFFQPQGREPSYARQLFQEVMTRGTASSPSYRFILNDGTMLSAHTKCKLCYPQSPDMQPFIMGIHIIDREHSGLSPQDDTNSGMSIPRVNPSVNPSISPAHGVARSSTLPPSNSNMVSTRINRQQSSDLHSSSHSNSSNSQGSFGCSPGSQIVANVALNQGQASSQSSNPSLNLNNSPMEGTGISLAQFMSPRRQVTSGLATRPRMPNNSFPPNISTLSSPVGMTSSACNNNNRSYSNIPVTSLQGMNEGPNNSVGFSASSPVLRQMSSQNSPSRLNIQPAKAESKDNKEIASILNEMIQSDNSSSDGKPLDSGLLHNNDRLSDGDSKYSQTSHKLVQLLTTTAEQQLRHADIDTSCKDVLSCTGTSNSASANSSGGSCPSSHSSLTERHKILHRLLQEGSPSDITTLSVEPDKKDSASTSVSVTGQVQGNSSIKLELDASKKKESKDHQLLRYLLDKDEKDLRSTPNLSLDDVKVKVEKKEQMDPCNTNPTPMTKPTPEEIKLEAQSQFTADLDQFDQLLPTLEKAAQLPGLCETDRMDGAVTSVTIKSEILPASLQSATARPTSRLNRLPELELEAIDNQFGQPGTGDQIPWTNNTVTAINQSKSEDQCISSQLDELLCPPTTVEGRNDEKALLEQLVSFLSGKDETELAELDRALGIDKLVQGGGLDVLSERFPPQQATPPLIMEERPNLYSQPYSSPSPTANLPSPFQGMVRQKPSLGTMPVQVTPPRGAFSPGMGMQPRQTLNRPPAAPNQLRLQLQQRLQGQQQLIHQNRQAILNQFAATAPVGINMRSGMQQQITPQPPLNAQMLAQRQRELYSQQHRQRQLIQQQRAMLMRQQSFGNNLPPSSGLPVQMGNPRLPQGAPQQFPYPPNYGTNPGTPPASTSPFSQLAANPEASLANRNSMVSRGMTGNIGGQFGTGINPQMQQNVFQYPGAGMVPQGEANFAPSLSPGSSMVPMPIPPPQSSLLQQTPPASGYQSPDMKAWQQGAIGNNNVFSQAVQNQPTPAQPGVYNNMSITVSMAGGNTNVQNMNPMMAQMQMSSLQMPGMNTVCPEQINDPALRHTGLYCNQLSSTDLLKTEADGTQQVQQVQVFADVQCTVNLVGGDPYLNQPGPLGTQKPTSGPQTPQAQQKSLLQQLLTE
Nuclear receptor coactivator 2 (Homo sapiens), sequence (Q15596 whole entry, looked up, the tested form may be a part): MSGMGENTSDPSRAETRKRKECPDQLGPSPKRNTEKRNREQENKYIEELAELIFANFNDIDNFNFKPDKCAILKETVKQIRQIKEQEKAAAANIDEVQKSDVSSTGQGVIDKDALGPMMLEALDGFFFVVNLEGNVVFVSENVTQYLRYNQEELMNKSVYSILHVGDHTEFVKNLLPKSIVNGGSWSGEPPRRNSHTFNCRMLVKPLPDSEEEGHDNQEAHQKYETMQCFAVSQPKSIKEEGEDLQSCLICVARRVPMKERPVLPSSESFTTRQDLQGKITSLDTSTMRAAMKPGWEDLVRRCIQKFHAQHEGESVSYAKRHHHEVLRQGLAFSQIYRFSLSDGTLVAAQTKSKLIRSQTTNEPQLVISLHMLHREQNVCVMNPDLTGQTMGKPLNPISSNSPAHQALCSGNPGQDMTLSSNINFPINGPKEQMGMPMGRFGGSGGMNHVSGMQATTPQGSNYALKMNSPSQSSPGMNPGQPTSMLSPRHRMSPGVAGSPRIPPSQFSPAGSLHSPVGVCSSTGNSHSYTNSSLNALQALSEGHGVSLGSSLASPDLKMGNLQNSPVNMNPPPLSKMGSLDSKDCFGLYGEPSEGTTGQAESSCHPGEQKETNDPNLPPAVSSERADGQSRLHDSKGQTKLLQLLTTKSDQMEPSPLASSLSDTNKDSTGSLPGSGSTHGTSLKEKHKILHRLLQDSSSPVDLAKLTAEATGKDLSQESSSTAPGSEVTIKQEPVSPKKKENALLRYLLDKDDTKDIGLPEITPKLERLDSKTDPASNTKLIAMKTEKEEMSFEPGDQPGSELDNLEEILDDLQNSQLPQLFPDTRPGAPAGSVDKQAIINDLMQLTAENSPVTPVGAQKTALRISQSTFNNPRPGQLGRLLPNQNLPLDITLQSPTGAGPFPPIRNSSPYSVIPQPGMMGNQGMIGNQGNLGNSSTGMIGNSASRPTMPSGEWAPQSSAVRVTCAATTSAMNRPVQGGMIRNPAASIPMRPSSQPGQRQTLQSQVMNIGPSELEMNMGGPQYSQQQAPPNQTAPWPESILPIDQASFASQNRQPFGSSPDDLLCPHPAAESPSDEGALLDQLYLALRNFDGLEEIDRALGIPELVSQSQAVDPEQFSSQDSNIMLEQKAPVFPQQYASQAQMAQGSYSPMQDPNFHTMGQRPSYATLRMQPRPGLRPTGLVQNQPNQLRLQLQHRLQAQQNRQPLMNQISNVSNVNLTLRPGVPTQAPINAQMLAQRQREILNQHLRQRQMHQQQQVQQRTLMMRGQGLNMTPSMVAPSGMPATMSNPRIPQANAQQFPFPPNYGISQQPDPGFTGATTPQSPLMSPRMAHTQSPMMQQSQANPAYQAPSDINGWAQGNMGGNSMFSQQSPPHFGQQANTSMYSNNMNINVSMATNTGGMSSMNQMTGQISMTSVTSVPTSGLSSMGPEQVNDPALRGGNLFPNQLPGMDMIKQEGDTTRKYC
Nuclear receptor coactivator 3 (Homo sapiens), sequence (Q9Y6Q9 whole entry, looked up, the tested form may be a part): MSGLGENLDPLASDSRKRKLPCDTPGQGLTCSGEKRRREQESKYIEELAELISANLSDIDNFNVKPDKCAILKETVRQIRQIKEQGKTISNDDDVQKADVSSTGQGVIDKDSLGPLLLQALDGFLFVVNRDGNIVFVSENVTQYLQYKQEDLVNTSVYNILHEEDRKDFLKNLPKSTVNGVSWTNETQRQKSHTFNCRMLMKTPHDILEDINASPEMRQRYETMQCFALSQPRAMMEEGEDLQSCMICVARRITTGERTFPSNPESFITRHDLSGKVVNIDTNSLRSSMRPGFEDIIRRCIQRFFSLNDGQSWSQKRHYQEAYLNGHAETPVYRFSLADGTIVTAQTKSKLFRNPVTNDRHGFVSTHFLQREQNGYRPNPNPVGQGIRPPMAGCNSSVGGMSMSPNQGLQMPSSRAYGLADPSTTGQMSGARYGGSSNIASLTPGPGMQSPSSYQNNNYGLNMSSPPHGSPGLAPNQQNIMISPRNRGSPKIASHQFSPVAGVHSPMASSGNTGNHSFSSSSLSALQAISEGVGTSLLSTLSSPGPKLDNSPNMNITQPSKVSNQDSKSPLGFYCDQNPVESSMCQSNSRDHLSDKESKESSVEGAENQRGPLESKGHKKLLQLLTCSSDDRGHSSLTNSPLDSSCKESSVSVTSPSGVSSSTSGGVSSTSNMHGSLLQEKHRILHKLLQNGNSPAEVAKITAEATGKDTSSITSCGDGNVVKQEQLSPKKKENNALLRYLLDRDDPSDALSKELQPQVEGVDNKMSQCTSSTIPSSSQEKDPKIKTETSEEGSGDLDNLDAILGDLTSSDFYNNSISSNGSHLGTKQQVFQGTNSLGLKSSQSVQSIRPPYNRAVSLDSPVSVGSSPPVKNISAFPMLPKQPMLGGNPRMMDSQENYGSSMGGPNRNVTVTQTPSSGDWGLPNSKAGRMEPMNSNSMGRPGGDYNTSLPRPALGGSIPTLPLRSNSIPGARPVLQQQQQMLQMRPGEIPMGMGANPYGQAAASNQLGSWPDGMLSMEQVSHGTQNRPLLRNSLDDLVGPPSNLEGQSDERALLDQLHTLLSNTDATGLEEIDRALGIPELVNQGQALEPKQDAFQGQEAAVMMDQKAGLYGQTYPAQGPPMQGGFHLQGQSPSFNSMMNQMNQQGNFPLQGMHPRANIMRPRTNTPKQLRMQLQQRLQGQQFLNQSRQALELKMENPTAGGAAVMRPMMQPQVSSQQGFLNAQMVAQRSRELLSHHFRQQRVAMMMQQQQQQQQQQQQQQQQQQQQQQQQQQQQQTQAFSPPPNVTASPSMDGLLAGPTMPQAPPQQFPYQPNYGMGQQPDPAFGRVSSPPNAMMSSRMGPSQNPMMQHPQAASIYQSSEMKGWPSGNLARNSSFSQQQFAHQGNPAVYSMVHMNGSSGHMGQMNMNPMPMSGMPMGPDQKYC

COc1ccc([C@@]23Oc4cc(OC)cc(OC)c4[C@]2(O)[C@H](O)[C@H](C(=O)N(C)C)[C@H]3c2ccccc2)cc1
active: [1] 95.7% | [2] 93.7% | [3] 85.6% | [4] 92.9% | [5] 97.6% | [6] 111% | [7] 99.3% | [8] 98.2% | [9] 56.2% | [10] 68.6%

Cc1cc(C(=O)CN2C(=O)c3ccccc3S2(=O)=O)c(C)n1CC1CCCO1 (stereo not given)
active: [1] 82.9% | [2] 62.8% | [3] 77.7% | [4] 60% | [5] 78.1% | [6] 81% | [7] 80.4% | [8] 68.2% | [9] 63.7% | [10] 93.7%

Cc1nn(-c2nc3ccccc3[nH]2)c(=O)c2ccccc12
active: [1] 72.3% | [2] 65% | [3] 47.4% | [4] 68.3% | [5] 69.2% | [6] 63.9% | [7] 78.8% | [8] 59.3% | [9] 82.9% | [10] 89.3%

CC1CC(C)C(=NNC(N)=O)C(C(O)CC2CCC(=O)NC2=O)C1 (stereo not given)
active: [5] 63.1% | [6] 76.7% | [7] 75.8%
inactive: [1] 9.15% | [2] 11.3% | [3] 33.6% | [4] 7.8% | [8] 30% | [9] 8% | [10] -0.31%

Cc1ccc(C(=O)Nc2sc(C)c(-c3ccccc3)c2C(N)=O)cc1[N+](=O)[O-]
active: [1] 64% | [2] 50% | [5] 47.7% | [9] 71.9% | [10] 74.1%
inactive: [3] 29.8% | [4] 22.4% | [6] -41.3% | [7] 38.9% | [8] 10.9%

O=S(=O)(c1ccc(NC(=S)NCc2cccnc2)cc1)N1CCCCC1
inactive: [9] 12.3%
active: [1] 91% | [2] 72.3% | [3] 77.6% | [4] 65.2% | [5] 90.8% | [6] 102% | [7] 96.3% | [8] 88.6% | [10] 50.2%

CCCc1ccc(C(=O)O/N=C(\N)c2ccccn2)cc1
inactive: [1] 16.8% | [2] -24.7% | [3] -82.5% | [4] -63.2% | [5] -12.5% | [6] -85.8% | [7] 2.79% | [8] -41.9% | [9] -18.6% | [10] 31.1%

C=C1C(=O)OC2CC1C(OC(C)=O)CC(C)=CCCC(C)=CCCC2(C)O (stereo not given)
inactive: [1] 0.28% | [3] 23.6% | [6] 25.2% | [7] 25% | [9] 26.4% | [10] 38.7%
active: [2] 39.9% | [4] 34.9% | [5] 39.1% | [8] 56%

O=C(NN=Cc1c(O)ccc2ccccc12)c1ccncc1
inactive: [9] -16.9% | [10] 38%
active: [1] 77% | [2] 70.6% | [3] 65.6% | [4] 65.3% | [5] 87.4% | [6] 104% | [7] 89.8% | [8] 77.4%

CC(C)(C)C(=O)/C(=C/c1ccc(Cl)cc1)n1cncn1
active: [1] 73.4% | [2] 64.5% | [4] 59.1% | [5] 78.4% | [6] 70.4% | [7] 77% | [8] 78.9% | [9] 51.1% | [10] 79.7%
inactive: [3] 40.2%

Cc1cc(C(=O)COC(=O)c2ccccc2Br)c(C)n1CC1CCCO1 (stereo not given)
active: [1] 77.5% | [2] 71.7% | [3] 60.3% | [4] 51.9% | [5] 57.3% | [7] 51% | [8] 48.6% | [9] 66.2% | [10] 90.6%
inactive: [6] 20.4%

CC1CCc2nc(N)c(C#N)c(-c3cccnc3)c2C1 (stereo not given)
inactive: [9] 15.6%
active: [1] 66.7% | [2] 57.9% | [3] 68.7% | [4] 58.6% | [5] 42.3% | [6] 52.9% | [7] 46.1% | [8] 72.9% | [10] 53.9%

O=C(N/N=C\c1ccc([N+](=O)[O-])o1)C1COc2ccccc2O1 (stereo not given)
inactive: [1] 35.9% | [2] 9.31% | [3] -8.42% | [4] -19.5% | [5] 27.1% | [6] 40.7% | [8] -8.47%
active: [7] 49.8% | [9] 40.8% | [10] 51.5%

COCCn1c(C)cc(C2=NNC(=Nc3ccccc3F)SC2)c1C
active: [1] 57.4% | [2] 52.3% | [3] 60.5% | [4] 28.1% | [5] 54.2% | [7] 63% | [9] 87.2% | [10] 91.5%
inactive: [6] -47% | [8] -31.7%

c1csc(CNc2ccc3c(c2)OCCO3)c1
inactive: [1] 23.3% | [2] -33.9% | [3] -25.5% | [4] -34.9% | [5] -19.7% | [6] -77.1% | [7] -20.9% | [8] -49.8%
active: [9] 60.7% | [10] 47.1%
